Source: PubChem BioAssay
Pf Dd2 growth = inhibitors of Plasmodium falciparum Dd2 growth; AID 1347417; 4.3% of 120,000 active; P. falciparum Dd2 growth, SYBR Green, 72 h; Potency, µM (series often up to 28.9 µM), inactives show top-dose activity, negative = inhibition, usual class: inhibitors; active = well fitted inhibition curve with a large enough effect;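 also: plate controls were DMSO vehicle for no effect and reference drug for full effect; nearly all actives have a fitted effect of over 65% in size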
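Readout: SYBR Green fluorescence, 485 nm excitation, 535 nm emission, after ~16 h lysis at 37C. Before that, Dd2-infected red cells (2.5% hematocrit) grew 72 h with compound, 29 uM top final concentration.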
Active calls of the source: *; i = inactive; ! = not active in a repeat; [ ] = remark or other dose. Many of the other results were omitted from the sample, so hits are more common in it than they were. Potency is read from the fitted curve at half-maximal effect.

SMILES	Pf Dd2 growth
Cc1nn(-c2ccc(C(C)C)cc2)c(C)c1[C@@H]1C=C[C@@H](NC(=S)NC2CCCCC2)C1	-8.8%
COCC(=O)NC1CCC12CCN(C(=O)Cc1c[nH]c3ccccc13)CC2 (stereo not drawn)	-16.3%
COc1ccc(C(C)NC(=O)CN2C(=O)NC3(CCS(=O)(=O)CC3)C2=O)cc1 (stereo not drawn)	-15.3%
COc1ccc(CCNC(=O)Cn2cc(C(=O)c3ccc(F)cc3)c(=O)c3ccc(C)nc32)cc1OC	i
COCCNc1cc(-c2noc([C@@H]3CCCN3C3CCN(C(C)=O)CC3)n2)ccn1	i
Cc1cc(N2CCN(C)CC2)nc2ccc(NC(=O)c3ccc(C(C)(C)C)cc3)cc12	6.31µM*
OC(COc1ccccc1-c1ccncc1)CN1CCOCC1 (stereo not drawn)	-12.2%
COCC1CN(S(=O)(=O)c2c(C)noc2C)CC12CCNCC2 (stereo not drawn)	2.2%
Cc1cc(C)cc(-c2ccc(CN)cc2)c1	11.2µM*
O=C(CCC1CCN(C(=O)[C@@H]2C[C@@H]3C=C[C@H]2C3)CC1)Nc1ccc2c(c1)OCCO2	-21.5%
COc1ccccc1CN1Cc2cc(NC(=O)Cc3cccs3)ccc2OC(C)C1=O (stereo not drawn)	i
Cc1nc(C(=O)N2CCOc3c(O)cc(-c4cccc(Cl)c4)cc3C2)cs1	i
CCCCOc1ccc(C2=NC(c3cccs3)=Nc3ccc(OC)cc3N2)cc1	-6.0%
CN(C)C[C@H]1O[C@H](Cc2cc(-c3ccc(F)cc3)on2)CC[C@@H]1O	i
COc1ccc2nc(C[C@@H]3C[C@@H](C(C)C)[C@H](CNC(=O)[C@@H]4CCCC[C@@H]4C(=O)O)C=C3C)[nH]c2c1	-24.3%
O=C(Cn1cc(S(=O)(=O)Cc2ccccc2F)c2ccccc21)Nc1ccc(F)c(Cl)c1	i
CCC(=O)N1CCC(Oc2nccnc2N2CCOCC2)C1 (stereo not drawn)	34.3%
O=C(C1CCN(S(=O)(=O)c2ccc(Br)s2)CC1)N1CCN(c2ccc(F)cc2)CC1	-8.0%
CCC(=O)Nc1ccccc1-c1nc2ccccc2n(CC(=O)Nc2ccccc2OC)c1=O	2.6%
O=C1NCc2ccccc2CC12CCCN2Cc1ccc(Cl)s1 (stereo not drawn)	10µM*
CCNC(=O)c1coc(COc2ccc3c(c2)C(c2ccc(F)cc2)N(C(=O)CC(C)C)CC3)n1 (stereo not drawn)	1.41µM*
COc1ccc(C(=O)N[C@@H]2CN(C3CCOCC3)C[C@H]2CN(C)C)c(C)c1	-3.2%
COc1ccc(-c2cc(N3CCCC(NC(=O)c4cccc(Br)c4)C3)n[nH]2)cc1 (stereo not drawn)	10µM*
COc1ccc(OC)c(S(=O)(=O)N2CCC(Oc3ccccc3-c3nc(C)no3)C2)c1 (stereo not drawn)	-10.9%
COCCN1CCNc2cc(-c3ccc(Oc4ccccc4)cc3)ncc2C1	-17.0%[44.1 µM]
SMILES	Pf Dd2 growth
Cc1cccc(-c2noc([C@@H]3C[C@@H](O)CN3Cc3ncc[nH]3)n2)c1	i
COCCCN1CCC(Cn2cnc3cn(C)nc3c2=O)C1 (stereo not drawn)	-0.5%
Cc1cnc(CCNC(=O)c2n[nH]c3ccccc23)n1C1CCCC1	3.16µM*
CCOCCCNC(=O)N1CCn2nnc(CCC(=O)N3CCOCC3)c2C1	-9.6%
COc1ccc(C(=O)N2CCC(n3cc(-c4nc(-c5ccccc5)no4)nn3)CC2)cc1	1.26µM*
Cc1ccc(-c2nnc([C@H]3CCN(Cc4ccc(CO)o4)C3)o2)cc1	i
Cc1ccc(NC(=O)c2cc(-c3ccc(Br)s3)nc3ccccc23)cc1F	-22.5%
Cc1ncsc1CN1CCCC(C(=O)NCc2ccccc2)CCNC(=O)CC1 (stereo not drawn)	-11.3%
CC(=O)NC1(C)CCN(Cc2cccc(-c3cccc(Cl)c3)c2)C1 (stereo not drawn)	-13.6%[44.1 µM]
CSc1ccc(-c2ccc3c(c2)C(=O)N2CCN(C(=O)C4CCCCC4)C[C@@H]2C(=O)N3)cc1	8.91µM*
CCCn1nc(C)cc1CN(C)C(=O)[C@@H]1CN(C(C)=O)C[C@H]1c1nc(C)no1	-13.6%
Cc1cnn(Cc2c(C(=O)N3C[C@@H](C(N)=O)[C@H](c4nc(C)no4)C3)noc2C)c1	5.7%
CCOC(=O)c1ccc(Nc2nc(N)c3cc(OC)c(OC)cc3n2)cc1	1.26µM*
COc1ccc(C(C)NC(=O)CN2C(=O)NC3(CCOCC3)C2=O)cc1 (stereo not drawn)	-2.5%
COc1ccc(-c2noc(COC(=O)C3=CN(C)S(=O)(=O)N=C3C)n2)cc1	24.2%
Cc1cc(-c2nc3ccncc3[nH]2)c(C)[nH]1	20µM*!
O=C(NCC(F)F)C1CN(c2cccc(Cl)c2)C(=O)N1 (stereo not drawn)	8.4%[44.1 µM]
COc1ccccc1CCNC(=O)Cn1nc2c(cc1=O)CCCC2	-16.9%
CCOc1ccc(CNC(=O)c2cc3c(=O)n(C)c4ccccc4c3s2)cc1	12.8%
COc1ccc(-c2cc(N3CCC(NC(=O)COc4ccc(F)cc4)CC3)n[nH]2)cc1	-10.2%
O=C(c1ccccn1)N1CC(=O)N(C2CCCCC2)CC(OCc2ccccc2)C1 (stereo not drawn)	-13.2%
CC(=O)N1CCc2cc(Br)cc(S(=O)(=O)N3CCC(C(=O)Nc4ccc(C(C)C)cc4)CC3)c21	10µM*
CC(C)c1nnc(C2CN(C(=O)c3cnccn3)CC23CCOCC3)o1 (stereo not drawn)	-21.0%
COc1cc(C2C(C(=O)OCC(C)C)=C(C)N=C3SCCC(=O)N32)ccc1OCc1ccccc1 (stereo not drawn)	-0.8%
Cc1noc([C@@H]2CN(C(=O)c3cccc4[nH]ccc34)C[C@H]2CO)n1	13.8%
SMILES	Pf Dd2 growth
CC(C)NC(=O)N1Cc2[nH]cnc2C[C@H]1c1nc(-c2ccccc2)no1	i
Cc1ccc(S(=O)(=O)c2cn(Cc3ccccc3)c3cc(N4CCOCC4)c(F)cc3c2=O)cc1	7.94µM*
c1cnc2nc(C3CCNC3)[nH]c2c1 (stereo not drawn)	23.7%[44.1 µM]
Cc1ccc(C2c3cc(OCc4nc(C(=O)NC(C)C)co4)ccc3CCN2C(=O)C2CC2)cc1 (stereo not drawn)	-15.8%
CCNCc1ccc(-c2ccc(F)cc2)o1	i
COc1ccc(CN2C[C@H]3CN(Cc4ncc[nH]4)CCN3C2=O)cc1	-15.2%[44.1 µM]
CNC(=O)[C@@H](c1ccccc1F)N1CCC[C@H]1C(=O)NCC(C)C	5.1%[44.1 µM]
O=C1CC[C@@H](C(=O)N2CCc3onc(C(c4ccccc4)c4ccccc4)c3C2)N1	i
O=C(c1ccncc1)N1CCC2(CC1)NCCc1c2[nH]c2ccccc12	i
COc1cc2c(cc1OC)C(CNC(=O)C1CCCC1)N(C(=O)Nc1cccc(C)c1)CC2 (stereo not drawn)	11.2µM*
COc1ccc(-c2noc([C@@H]3Cc4nc[nH]c4CN3C(=O)Nc3ccc(C)cc3)n2)cc1	-11.6%[44.1 µM]
CC(C)c1noc([C@@H]2C[C@H](NS(=O)(=O)c3ccc(F)cc3)CN2C)n1	i
COc1ccc(F)c(CN2CCC(CO)(CN3CCCC3)CC2)c1	i
COCc1cn(C[C@H]2C[C@@H](NC(=O)c3cc(C)n(C)n3)[C@H](O)[C@@H]2O)nn1	20.9%
CCN1CCN(CC(=O)N2C[C@@H](C(=O)O)[C@H](c3ccccc3OC)C2)CC1	-12.2%
CCOc1ccc(CNC(=O)c2cc(=O)[nH]c3ccc(S(=O)(=O)N4CCCC4)cc23)cc1	4.6%
C=Cc1ccc(CSc2nc(-c3ccc(C)cc3)nc3c2Cc2c(CO)cnc(C)c2O3)cc1	2.82µM*
O=C(Cc1c(F)cccc1Cl)N1CCC(c2noc(COc3ccc(F)cc3)n2)CC1	i
COc1ccc(OC)c(NC(=O)c2sc3nc4c(cc3c2N)CCCCCC4)c1	12.2%
Cc1c(Cl)cccc1NC(=O)C(C)n1c(=O)cc(-c2ccccc2)c2c(C)nn(C)c21 (stereo not drawn)	i
Cc1ccc(CNC(=O)CSc2nc3n[nH]c(C)c3c(=N)n2-c2ccccc2Cl)cc1	3.55µM*
